# Test results as given in the supplement of paper PMC10849652.
# About 7,900 targets were measured; listed, in parts, are those with a hit and a random draw of the rest. About 0.6% of all pairs of compound and target were hits. Unmarked numbers belong to inactive results.
# Assays:
# Experiment in all cases: log2 fold change, soluble protein after heating vs DMSO (PISA); higher = thermal stabilisation; K562 cells, 10 uM, 30 min; active = over 0.2 and 3.5 SD of the protein, either way, in both replicates (recomputed)
# [1] = compound: Cc1ccc(NC(=O)c2ccc(CN3CC[C@H](N(C)C)C3)c(C(F)(F)F)c2)cc1Nc1nccc(-c2cncnc2)n1 [bafetinib]
# How it was run: (§1)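 Thermal stability values are relative to control samples and come from duplicates. They are expressed as log2 fold changes. For measurement, K562 cells (2×10^6 cells/mL) received 10 μM compound for 30 min, and aliquots were heated for 3 min over 48°C-58°C, pooled, and extracted at 4°C in PBS with 0.5% NP-40. Soluble protein, the supernatant after 21,000xg for 90 min, was quantified by TMTpro 16plex LC-MS/MS with equalised channel sums.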
# [2] = compound: Cc1cccc(CC(=O)N2CCc3c2ccc(-c2cn(C)c4ncnc(N)c24)c3F)n1
# How it was run: as §1
# [3] = compound: Cc1cn(-c2cc(NC(=O)c3ccc(C)c(Nc4nccc(-c5cccnc5)n4)c3)cc(C(F)(F)F)c2)cn1 [nilotinib]
# How it was run: as §1
# [4] = compound: Cc1nc(Nc2n[nH]c3c2CN(C(=O)N[C@H](CN(C)C)c2ccccc2)C3(C)C)c2sccc2n1
# How it was run: as §1
# [5] = compound: Cc1nc(Nc2ncc(C(=O)Nc3c(C)cccc3Cl)s2)cc(N2CCN(CCO)CC2)n1 [dasatinib]
# How it was run: as §1
# [6] = compound: Cc1ncc(-c2ccnc(Nc3ccc(S(C)(=O)=O)cc3)n2)n1C(C)C
# How it was run: as §1
# [7] = compound: Cn1cc(-c2ccc3c(c2)CCN3C(=O)Cc2cccc(C(F)(F)F)c2)c2c(N)ncnc21
# How it was run: as §1
# [8] = compound: Cn1cc(-c2ccc3nnc(C(F)(F)c4ccc5ncccc5c4)n3n2)cn1
# How it was run: as §1
# [9] = compound: Cn1cncc1[C@@](N)(c1ccc(Cl)cc1)c1ccc2c(c1)c(-c1cccc(Cl)c1)cc(=O)n2C [tipifarnib]
# How it was run: as §1
# [10] = compound: FC(F)(F)c1ccc(/C=C/c2nc(COc3ccc(CCCCn4ccnn4)cc3)co2)cc1 [mubritinib]
# How it was run: as §1
# Sequence of UniProt Q6J4K2 (Q6J4K2 whole entry, looked up): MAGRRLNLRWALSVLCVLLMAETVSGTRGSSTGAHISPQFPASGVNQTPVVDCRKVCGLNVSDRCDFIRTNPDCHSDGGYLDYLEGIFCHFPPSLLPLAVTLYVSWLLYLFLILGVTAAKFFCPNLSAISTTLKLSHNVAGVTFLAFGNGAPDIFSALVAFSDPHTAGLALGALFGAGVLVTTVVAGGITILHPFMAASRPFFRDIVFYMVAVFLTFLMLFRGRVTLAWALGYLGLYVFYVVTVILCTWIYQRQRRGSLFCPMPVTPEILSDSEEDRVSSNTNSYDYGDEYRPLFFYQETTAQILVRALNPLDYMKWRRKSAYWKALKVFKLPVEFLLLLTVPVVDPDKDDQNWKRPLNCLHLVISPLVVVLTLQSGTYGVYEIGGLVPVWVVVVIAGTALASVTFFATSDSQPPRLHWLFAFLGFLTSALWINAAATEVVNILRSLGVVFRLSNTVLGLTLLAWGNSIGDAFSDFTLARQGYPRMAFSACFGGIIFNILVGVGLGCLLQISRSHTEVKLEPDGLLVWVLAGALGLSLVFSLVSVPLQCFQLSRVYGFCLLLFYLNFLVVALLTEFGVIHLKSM
# Sequence of UniProt Q9BZD2 (Q9BZD2 whole entry, looked up): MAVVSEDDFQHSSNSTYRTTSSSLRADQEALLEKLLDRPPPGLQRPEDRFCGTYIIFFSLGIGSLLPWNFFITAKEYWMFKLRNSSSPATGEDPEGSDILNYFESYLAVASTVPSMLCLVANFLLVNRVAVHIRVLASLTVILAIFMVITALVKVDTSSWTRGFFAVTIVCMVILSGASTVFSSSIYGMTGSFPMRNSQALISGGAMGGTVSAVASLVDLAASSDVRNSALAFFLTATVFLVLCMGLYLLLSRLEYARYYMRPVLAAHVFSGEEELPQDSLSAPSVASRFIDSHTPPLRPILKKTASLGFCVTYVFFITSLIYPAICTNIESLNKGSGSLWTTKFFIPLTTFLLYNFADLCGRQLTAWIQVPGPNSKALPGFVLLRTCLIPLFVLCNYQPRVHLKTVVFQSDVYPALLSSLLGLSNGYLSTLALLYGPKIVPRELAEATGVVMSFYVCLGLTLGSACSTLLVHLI
# Sequence of UniProt Q9BUA3 (Q9BUA3 whole entry, looked up): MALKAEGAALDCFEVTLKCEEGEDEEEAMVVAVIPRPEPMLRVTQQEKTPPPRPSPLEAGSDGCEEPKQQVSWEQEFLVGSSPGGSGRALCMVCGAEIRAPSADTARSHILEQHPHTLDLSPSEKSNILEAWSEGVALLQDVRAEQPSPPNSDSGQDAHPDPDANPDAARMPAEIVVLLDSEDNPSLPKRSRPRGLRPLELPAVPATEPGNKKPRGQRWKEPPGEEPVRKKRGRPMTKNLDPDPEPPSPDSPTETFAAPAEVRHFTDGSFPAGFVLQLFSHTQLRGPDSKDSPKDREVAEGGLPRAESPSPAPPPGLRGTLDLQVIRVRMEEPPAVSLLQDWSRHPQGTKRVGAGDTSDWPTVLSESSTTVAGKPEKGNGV
# Sequence of UniProt P51692 (P51692 whole entry, looked up): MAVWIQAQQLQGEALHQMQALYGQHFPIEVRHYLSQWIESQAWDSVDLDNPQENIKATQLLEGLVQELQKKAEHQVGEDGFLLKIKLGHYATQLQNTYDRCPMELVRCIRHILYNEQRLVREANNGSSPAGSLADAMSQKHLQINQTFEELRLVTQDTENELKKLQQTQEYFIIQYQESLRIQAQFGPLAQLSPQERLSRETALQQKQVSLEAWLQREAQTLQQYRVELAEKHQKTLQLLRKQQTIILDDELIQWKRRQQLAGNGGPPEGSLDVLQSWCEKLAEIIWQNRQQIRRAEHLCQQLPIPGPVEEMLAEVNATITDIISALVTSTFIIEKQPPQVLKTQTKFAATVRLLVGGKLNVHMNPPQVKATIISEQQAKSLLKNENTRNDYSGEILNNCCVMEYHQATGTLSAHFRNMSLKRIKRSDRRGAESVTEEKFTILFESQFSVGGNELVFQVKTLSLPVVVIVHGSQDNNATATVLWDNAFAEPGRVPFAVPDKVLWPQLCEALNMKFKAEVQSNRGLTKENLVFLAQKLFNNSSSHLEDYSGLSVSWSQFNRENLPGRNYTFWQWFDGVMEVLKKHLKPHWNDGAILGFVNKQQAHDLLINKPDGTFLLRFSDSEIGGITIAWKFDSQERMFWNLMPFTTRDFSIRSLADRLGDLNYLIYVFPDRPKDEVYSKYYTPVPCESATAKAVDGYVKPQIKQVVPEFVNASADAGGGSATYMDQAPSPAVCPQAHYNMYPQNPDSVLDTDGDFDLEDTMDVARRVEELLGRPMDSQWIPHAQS
# Sequence of UniProt Q969X1 (Q969X1 whole entry, looked up): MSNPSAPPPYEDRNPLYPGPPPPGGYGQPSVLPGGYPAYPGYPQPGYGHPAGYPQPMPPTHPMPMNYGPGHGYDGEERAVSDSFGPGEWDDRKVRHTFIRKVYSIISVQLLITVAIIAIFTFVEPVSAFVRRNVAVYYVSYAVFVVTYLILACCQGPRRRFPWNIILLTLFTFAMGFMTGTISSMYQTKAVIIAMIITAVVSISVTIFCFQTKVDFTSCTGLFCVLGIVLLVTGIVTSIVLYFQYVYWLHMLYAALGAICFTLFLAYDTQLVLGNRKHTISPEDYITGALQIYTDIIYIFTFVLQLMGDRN
# Sequence of UniProt Q9NS93 (Q9NS93 whole entry, looked up): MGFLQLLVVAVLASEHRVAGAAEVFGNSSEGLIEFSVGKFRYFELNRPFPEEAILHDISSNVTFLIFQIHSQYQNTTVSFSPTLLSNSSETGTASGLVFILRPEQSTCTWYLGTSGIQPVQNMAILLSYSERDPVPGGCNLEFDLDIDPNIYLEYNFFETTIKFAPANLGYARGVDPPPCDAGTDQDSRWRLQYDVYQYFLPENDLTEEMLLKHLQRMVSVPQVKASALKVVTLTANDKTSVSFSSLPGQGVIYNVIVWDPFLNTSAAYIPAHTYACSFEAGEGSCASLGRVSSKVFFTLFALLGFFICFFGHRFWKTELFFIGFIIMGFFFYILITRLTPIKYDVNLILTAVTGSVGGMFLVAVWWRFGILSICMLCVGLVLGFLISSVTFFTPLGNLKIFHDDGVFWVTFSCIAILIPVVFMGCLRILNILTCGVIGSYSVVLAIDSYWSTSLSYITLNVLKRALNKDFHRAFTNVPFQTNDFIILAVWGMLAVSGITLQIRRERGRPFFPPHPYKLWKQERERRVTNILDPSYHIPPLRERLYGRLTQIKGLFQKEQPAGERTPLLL
# Sequence of UniProt O60271 (O60271 whole entry, looked up): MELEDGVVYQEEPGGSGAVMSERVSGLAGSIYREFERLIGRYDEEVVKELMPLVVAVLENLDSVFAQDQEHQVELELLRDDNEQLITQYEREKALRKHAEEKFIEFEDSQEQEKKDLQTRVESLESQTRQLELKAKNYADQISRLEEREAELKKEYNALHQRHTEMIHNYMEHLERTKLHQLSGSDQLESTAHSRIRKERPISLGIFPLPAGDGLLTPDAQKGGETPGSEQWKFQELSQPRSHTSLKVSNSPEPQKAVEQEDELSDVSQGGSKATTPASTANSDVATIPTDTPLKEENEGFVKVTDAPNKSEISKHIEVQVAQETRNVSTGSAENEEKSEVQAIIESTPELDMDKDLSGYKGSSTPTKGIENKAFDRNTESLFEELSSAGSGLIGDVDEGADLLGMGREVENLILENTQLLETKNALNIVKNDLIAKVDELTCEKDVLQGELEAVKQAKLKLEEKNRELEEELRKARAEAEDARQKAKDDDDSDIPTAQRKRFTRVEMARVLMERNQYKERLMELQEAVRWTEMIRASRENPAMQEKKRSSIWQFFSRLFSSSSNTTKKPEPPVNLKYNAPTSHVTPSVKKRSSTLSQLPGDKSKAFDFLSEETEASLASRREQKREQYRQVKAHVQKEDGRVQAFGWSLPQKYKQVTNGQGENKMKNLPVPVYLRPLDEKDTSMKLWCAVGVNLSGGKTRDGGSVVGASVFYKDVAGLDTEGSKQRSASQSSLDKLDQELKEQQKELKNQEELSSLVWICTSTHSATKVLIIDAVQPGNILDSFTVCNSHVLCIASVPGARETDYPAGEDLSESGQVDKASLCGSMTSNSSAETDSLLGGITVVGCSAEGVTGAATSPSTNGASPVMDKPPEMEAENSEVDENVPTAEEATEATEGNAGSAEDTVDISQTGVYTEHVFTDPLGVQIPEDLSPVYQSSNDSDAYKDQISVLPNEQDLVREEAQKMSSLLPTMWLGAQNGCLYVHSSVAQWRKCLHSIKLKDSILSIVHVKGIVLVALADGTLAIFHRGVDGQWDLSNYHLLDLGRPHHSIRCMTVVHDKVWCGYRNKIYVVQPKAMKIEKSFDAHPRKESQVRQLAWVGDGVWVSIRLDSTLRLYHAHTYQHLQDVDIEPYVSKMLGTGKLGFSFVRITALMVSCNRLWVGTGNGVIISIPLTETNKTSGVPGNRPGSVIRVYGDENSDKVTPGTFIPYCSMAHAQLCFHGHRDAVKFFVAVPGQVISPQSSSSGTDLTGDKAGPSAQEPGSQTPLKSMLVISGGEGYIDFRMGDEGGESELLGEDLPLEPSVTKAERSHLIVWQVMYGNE
# Sequence of UniProt P78382 (P78382 whole entry, looked up): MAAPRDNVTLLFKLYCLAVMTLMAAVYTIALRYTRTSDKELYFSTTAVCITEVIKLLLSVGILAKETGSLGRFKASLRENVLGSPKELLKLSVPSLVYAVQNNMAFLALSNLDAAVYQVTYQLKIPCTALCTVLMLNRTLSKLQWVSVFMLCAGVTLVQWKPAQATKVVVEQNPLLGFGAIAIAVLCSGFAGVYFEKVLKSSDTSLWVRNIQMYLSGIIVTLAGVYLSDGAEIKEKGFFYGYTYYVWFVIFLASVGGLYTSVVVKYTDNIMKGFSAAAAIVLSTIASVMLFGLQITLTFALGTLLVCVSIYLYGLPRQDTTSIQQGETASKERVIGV
# Sequence of UniProt Q9H4I9 (Q9H4I9 whole entry, looked up): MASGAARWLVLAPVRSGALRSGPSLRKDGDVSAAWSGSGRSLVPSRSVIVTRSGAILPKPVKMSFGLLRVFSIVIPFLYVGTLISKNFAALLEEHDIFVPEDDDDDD
Target,log2 fold change [1],log2 fold change [2],log2 fold change [3],log2 fold change [4],log2 fold change [5],log2 fold change [6],log2 fold change [7],log2 fold change [8],log2 fold change [9],log2 fold change [10]
TMBIM1 (UniProt Q969X1),0.068,-0.07,0.168,-0.044,-0.01,0.149,-0.06,-0.105,-0.318,0.025
TFB2M (UniProt Q9H5Q4),-0.046,0.008,-0.043,-0.024,-0.099,0.009,0.012,-0.004,-0.132,-0.039
SRC isoform 2 (UniProt P12931),-0.054,-0.037,-0.041,-0.499,–,-0.136,0.008,-0.163,0.005,0.031
SLC25A39 (UniProt Q9BZJ4),-0.182,-0.397,-0.136,-0.119,-0.035,0.035,0.081,0.092,0.009,0.104
STAT5B (UniProt P51692),-0.056,0.109,-0.218,-0.432,-0.443 (active),0.162,0.07,0.08,-0.163,0.308
SYNE1 (UniProt Q8NF91),-0.051,0.008,0.021,-0.281,-0.074,-0.074,0.079,-0.098,–,0.182
TGFBI (UniProt Q15582),-0.241,0.148,-0.099,0.054,-0.04,0.167,0.197,0.098,-0.063,-0.02
SPINDOC (UniProt Q9BUA3),-0.149,-0.031,0.049,-0.458 (active),-0.105,-0.127,-0.085,-0.044,0.046,0.04
SUN1 isoform 9 (UniProt O94901),–,-0.036,-0.014,-0.115,0.007,-0.018,-0.141,-0.055,0.039,-0.021
TCOF1 isoform 3 (UniProt Q13428),–,-0.005,–,–,–,–,–,-0.419,–,–
SLC29A3 (UniProt Q9BZD2),-0.111,–,-0.055,0.127,-0.059,0.012,0.167,0.102,0.035,0.005
SMARCA4 (UniProt P51532),0.149,-0.118,–,–,0.118,–,-0.036,0.033,0.197,0.101
TMBIM6 isoform 2 (UniProt P55061),-0.135,–,-0.158,0.028,-0.081,-0.037,0.063,-0.073,-0.269,0.036
SYK (UniProt P43405),0.276,–,–,–,-0.356,–,0.141,-0.041,0.075,–
SNRK (UniProt Q9NRH2),–,–,–,–,-0.061,–,–,–,-0.079,–
SLC46A1 (UniProt Q96NT5),–,-0.016,–,–,–,–,-0.119,–,–,–
SREBF1 isoform 4 (UniProt P36956),-0.357,–,–,–,-0.043,–,–,–,–,-0.004
SLC27A1 (UniProt Q6PCB7),0.047,–,-0.087,-0.009,-0.152,0.079,-0.053,0.046,0.094,0.431 (active)
SLC9A6 isoform 3 (UniProt Q92581),-0.096,–,–,–,0.065,–,0.048,–,0.028,–
SLC38A2 (UniProt Q96QD8),-0.112,–,-0.037,0.039,0.047,0.029,-0.055,0.029,-0.073,0.017
SLC35B4 (UniProt Q969S0),-0.12,–,0.027,0.016,–,0.1,–,–,–,0.032
TM7SF2 (UniProt O76062),–,–,-0.113,-0.059,-0.25,0.018,0.035,0.046,-0.067,–
SSBP4 (UniProt U3KPY3),–,–,–,–,–,–,–,–,–,0.046

Target,log2 fold change [1],log2 fold change [2],log2 fold change [3],log2 fold change [4],log2 fold change [5],log2 fold change [6],log2 fold change [7],log2 fold change [8],log2 fold change [9],log2 fold change [10]
TAF6L (UniProt Q9Y6J9),–,-0.078,0.032,-0.048,-0.224,0.046,-0.106,-0.018,0.055,0.104
TBP (UniProt P20226),-0.039,–,0.008,0.093,0.104,0.079,-0.112,0.036,0.013,0.004
SSB (UniProt E7ERC4),–,-0.025,–,–,-0.528,–,–,–,–,-0.063
SOX5 (UniProt P35711),-0.06,–,-0.437 (active),-0.011,–,0.211,0.042,-0.039,0.027,0.064
TC2N (UniProt Q8N9U0),–,–,0.052,-0.71 (active),0.068,-0.024,–,-0.153,–,0.176
SPAG9 isoform 4 (UniProt O60271),-0.301,–,0.073,-0.118,–,0.022,-0.072,0.11,–,0.074
TANGO6 (UniProt Q9C0B7),0.033,–,-0.018,-0.066,-0.216,-0.006,0.083,-0.048,-0.067,0.042
TM7SF3 (UniProt Q9NS93),-0.147,–,-0.004,0.005,0.005,-0.029,-0.034,0.034,0.019,0.147
TBC1D2 (UniProt Q9BYX2),–,0.213,–,–,–,–,–,–,–,-0.085
SLC35B1 isoform 2 (UniProt P78383),-0.018,–,-0.065,0.052,0.142,-0.097,-0.13,-0.172,–,0.016
SP2 (UniProt Q02086),–,–,–,–,0.001,–,–,–,–,–
SLC39A1 (UniProt Q9NY26),–,0.116,–,–,–,–,-0.17,–,–,–
SMARCB1 (UniProt Q12824),–,-0.277,–,–,-0.059,–,-0.122,–,–,–
SMDT1 (UniProt Q9H4I9),-0.138,0.006,–,–,0.005,–,0.137,–,–,0.068
TCOF1 isoform 6 (UniProt Q13428),0.137,–,-0.102,0.14,–,-0.033,0.07,-0.061,–,-0.091
SLC35F6 (UniProt Q8N357),-0.208,–,-0.037,-0.13,0.078,0.143,0.049,0.052,0.01,0.072
SLC8B1 (UniProt Q6J4K2),-0.149,0.006,–,–,-0.012,–,-0.019,0.103,0.058,–
THAP9 (UniProt Q9H5L6),0.191,–,0.03,-0.009,-0.082,-0.04,0.119,0.072,–,0.17
SLC35A1 (UniProt P78382),0.005,–,-0.009,-0.055,0.036,-0.02,0.03,0.067,-0.022,0.049
TDP1 (UniProt Q9NUW8),–,–,–,–,–,–,-0.1,–,–,–
TAOK2 (UniProt Q9UL54),–,0.092,-0.032,0.048,–,-0.028,–,-0.093,0.014,0.01
SMPD4 isoform 2 (UniProt Q9NXE4),-0.026,0.151,–,–,-0.285,–,0.09,–,-0.111,0.108
SNX2 isoform 2 (UniProt O60749),-0.163,–,–,–,-0.097,–,0.16,–,-0.155,–
